Source: PubChem (several laboratories)
A selection: hits, their analogues and other compounds. The true share with any hit is near 4.1%.
MEKK3 PB1 HTS: raises or lowers MEK5 binding to the human MEKK3 PB1 domain; Q99759; binding response (% of control), % at 10 µM; 290,000 tested, 1.4% active; bead-based flow cytometry, Alexa488-MEK5 binding to MEKK3; actives lie on both sides; 0 = blocked by unlabeled MEK5, 100 = vehicle;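 active = binding response more than 3 SD above or below the average of its plate-row segment, actives on both sides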;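 note: Alexa488 bead fluorescence after subtracting the streptavidin-only scavenger bead signal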
Target sequence (Q99759 whole entry, looked up, the tested form may be a part): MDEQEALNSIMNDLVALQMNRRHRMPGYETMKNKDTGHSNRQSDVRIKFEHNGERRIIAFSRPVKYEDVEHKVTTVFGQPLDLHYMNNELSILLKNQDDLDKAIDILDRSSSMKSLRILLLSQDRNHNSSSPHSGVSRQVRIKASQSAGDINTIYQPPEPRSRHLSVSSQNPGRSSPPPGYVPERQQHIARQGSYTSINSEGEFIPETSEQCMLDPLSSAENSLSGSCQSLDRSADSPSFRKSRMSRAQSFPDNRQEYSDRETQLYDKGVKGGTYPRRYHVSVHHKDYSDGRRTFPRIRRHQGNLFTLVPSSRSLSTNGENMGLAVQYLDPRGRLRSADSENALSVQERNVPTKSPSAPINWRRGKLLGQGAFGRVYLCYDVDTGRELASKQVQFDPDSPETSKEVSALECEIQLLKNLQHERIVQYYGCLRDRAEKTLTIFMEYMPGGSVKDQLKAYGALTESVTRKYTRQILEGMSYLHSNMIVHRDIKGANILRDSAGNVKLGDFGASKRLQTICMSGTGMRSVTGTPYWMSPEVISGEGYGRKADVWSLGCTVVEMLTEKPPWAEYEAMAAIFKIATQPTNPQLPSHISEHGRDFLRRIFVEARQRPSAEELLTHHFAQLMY
MEKK2 mut-MEK5: signal of MEK5 binding to mutant human MEKK2 PB1 domain. bead flow cytometry, Alexa488-MEK5 binding to MEKK2 mutant. percent response, % at 10 µM. 290,000 tested, 0.35% active; in the data active = percent response above about 24%, passing the limit was not always enough
CHT allo act: allosterically activates the human high affinity choline transporter. 310,000 tested, 0.49% active. B-score at 10 µM. AID 488977. CHT-expressing cells, membrane potential dye, choline EC20; stronger effect = higher value; LV-AA mutant CHT in HEK293 cells. Q9GZV3;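 active = initial fluorescence not abnormally high and integrated response B-score, plate-corrected, over 3 SD above library mean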
MEKK2 WT-MEK5: raises or lowers MEK5 binding to wildtype human MEKK2 PB1 domain | Q9Y2U5 | bead flow cytometry, Alexa488-MEK5 binding to MEKK2 WT; actives lie on both sides | binding response (% of control), % at 10 µM | 290,000 tested, 1.1% active; in the data active = binding response below about 67% or above about 130%
CHT block: inhibits the human high affinity choline transporter. CHT-expressing cells, membrane potential dye, choline response; stronger effect = lower value. 310,000 tested, 0.86% active. B-score at 10 µM. Q9GZV3;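 active = B-score over 3 SD under the library average, and starting fluorescence ratio not unusually high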;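 note: choline stimulus applied at its EC90 after an EC20 pre-addition; B-score computed on integrated fluorescence ratio after choline addition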
SUMO Mot1 rescue: blocks SUMOylation pathway, rescuing yeast Mot1-301 growth | 320,000 tested, 1% active | growth rescue, % at 18.8 µM | AID 2716 | S. cerevisiae Mot1-301 growth rescue, ATP luminescence, 38.5C; percent above DMSO median, 100 means doubled;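 active = every valid replicate shows activation above 250% relative to neutral control wells; inactive = the rest, any valid replicate at or below 250%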
MEKK2wt confirm: raises or lowers MEK5 binding to wildtype human MEKK2, retest | shares compounds with MEKK3 PB1 HTS | bead flow cytometry, Alexa488-MEK5 binding to MEKK2 WT; actives lie on both sides | binding response (% of control), % at 10 µM | 5,900 tested, 2.4% active | AID 1892; in the data active = binding response below about 16% or above about 210%; inactive = in between
MEKK2mut confirm: signal of MEK5 binding to mutant human MEKK2, retest | percent response, % at 10 µM | 5,900 tested, 2% active | AID 1893 | bead flow cytometry, Alexa488-MEK5 binding to MEKK2 mutant | shares compounds with MEKK3 PB1 HTS; in the data active = percent response mostly above about 71%, no sharp cut-off; inactive = mostly below about 38%;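 note: higher means compound restores mutant binding toward wildtype level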
MEKK3 confirm: confirmation of inhibitors of MEK5 binding to human MEKK3 | AID 1894 | bead flow cytometry, Alexa488-MEK5 binding to MEKK3; stronger effect = lower value | shares compounds with MEKK3 PB1 HTS | 5,900 tested, 1.8% active | binding response (% of control), % at 10 µM;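 active = binding response below 72% of control, or above a set upper limit, though filed actives all read lower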
Numbers stand for hits; . = inactive; / = no result given; [ ] = dose if it differs, or a comment.

SMILES	MEKK3 PB1 HTS	MEKK2 mut-MEK5	CHT allo act	MEKK2 WT-MEK5	CHT block	SUMO Mot1 rescue	MEKK2wt confirm	MEKK2mut confirm	MEKK3 confirm
CCOC(=O)c1ccc(NC(=O)Cn2nnc(-c3ccccc3)n2)cc1	.	.	.	134.0	.	.	.	.	.
C1=C(CCNc2ncnc3c2[nH]c2ccccc23)CCCC1	.	.	.	143.0	.	.	.	.	.
NC(N)=N/N=C/c1ccc(Cl)cc1Cl	129	.	.	155	-7.9	.	.	.	.
O=c1oc2c(-c3cccc(F)c3)cc(O)cc2s1	.	.	.	.	.	.	/	/	/
CCOC(=O)C1=C(O)c2ccccc2C(=O)/C1=C\c1ccc(C)cc1	68.0[inhibitor]	.	.	.	.	279.6	.	.	.
FC(F)(F)c1cccc(OCc2nnc3n2CCC3)c1	.	.	.	.	.	.	/	/	/
NC(=O)N/N=C/c1cn(-c2ccccc2)nc1-c1ccccc1	.	.	.	.	.	.	/	/	/
Cc1cc(C(=O)N/N=C\c2cc(C(C)(C)C)ccc2O)n[nH]1	.	.	.	.	.	.	/	/	/
O=C(NNc1cc(N2CCOCC2)nc(N2CCOCC2)n1)C12CC3CC(CC(C3)C1)C2	.	.	.	.	.	.	/	/	/
O=C1CN(C(=O)C2CCC(=O)N(CCc3ccc(Cl)cc3)C2)CCN1 (centres undefined)	.	.	.	.	.	.	/	/	/
Cc1nc2nc(NC(=O)c3ccco3)[nH]n2c(=O)c1C	.	.	.	.	.	.	/	/	/
CCCOc1ccc(C2NC(=O)NC2=O)cc1 (centres undefined)	123.0	.	.	.	.	.	.	.	.
COc1ccc(-c2csc3nc(C)n(-n4cccc4)c(=O)c23)cc1OC	.	.	.	.	.	.	/	/	/
CCOc1cccc(CNc2ccc(O)cc2)c1OCc1ccc(Cl)cc1Cl	/	/	.	/	.	.	/	/	/
Cc1cccc(NC(=O)c2ccc([N+](=O)[O-])cc2Cl)n1	137	.	.	.	.	.	.	.	.
COc1ccc(NC(=S)N2CCN(C(=O)c3ccco3)CC2)cc1OC	.	.	.	.	.	.	/	/	/
CCOC(=O)c1ccc(NC(=O)CCc2nc(-c3ccccc3)no2)cc1	130.0	.	.	.	.	.	.	.	.
CC(C)(C)c1cc(C(=O)NC2CC2)n(Cc2ccc(F)cc2)n1	131	.	.	.	.	.	.	.	.
O=C(CSc1nnc(-c2cccs2)n1CC1CCCO1)N1CCCC1 (centres undefined)	.	.	.	.	.	.	/	/	/
N=C1C=CC=C2C1=NC1(CCCCC1)N2O	2.0[inhibitor]	.	.	2.0[inhibitor]	.	.	.	.	.
COc1cc(NC(=O)C2CCN(S(=O)(=O)c3ccc4[nH]c(=O)oc4c3)CC2)cc(OC)c1	.	.	.	.	.	.	/	/	/
OCCNC(=S)NCCc1ccccc1	132	.	.	.	.	.	.	.	.
CC(c1ccco1)N(C(=O)c1ccc(Cl)c([N+](=O)[O-])c1)c1ccccn1 (centres undefined)	.	.	.	.	.	.	/	/	/
O=C(O)c1cnn(-c2nc(-c3cccc(F)c3)cs2)c1C(F)(F)F	.	.	.	.	.	.	/	/	/
Cc1cnnn1-c1ccc(C(=O)CCl)cc1	.	.	.	148.0	.	.	.	.	.
